Screening data as filed in PubChem BioAssay.
ATXN viability – viability counter-screen for ATXN expression inhibitors | S2 cells (HEK-293 line with an ATXN2-luciferase reporter) viability, CellTiter-Fluor protease fluorescence, 24 h | 0.49% of 400,000 active | AID 651635 | Potency, µM (highest dose often 56.7 µM), hits mostly cytotoxic; note: potency is the fitted concentration of half-maximal effect; nearly all actives have a fitted effect of over 40% in size
HepG2 tox-1 – HepG2 cytotoxicity, counter-screen for TGF-b inhibitors | AID 588856 | 0.76% of 410,000 active | HepG2 CAGA-GFP viability, ATP luminescence, 18 h | Potency, µM (highest dose often 46.1 µM), without a hit: at the top dose activity change, negative = cytotoxicity, most hits filed as cytotoxic; note: potency is the fitted concentration of half-maximal effect
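HepG2 CAGA-GFP cells (1000/well, DMEM with 1% FBS) received compound, then TGF-beta at 500 pg/mL final, and were incubated 18 hours at 37 degrees C. Viability was read by CellTiter-Glo luminescence. Media-only wells were set as complete cell-killing and DMSO as no toxicity.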
TGFb SMAD3 inh – inhibitors of TGF-b signaling; HepG2 CAGA-GFP TGF-b/SMAD3 reporter, GFP fluorescence, 18 h; TGF-beta stimulated, 500 pg/mL final; Potency, µM (top dose mostly 46.1 µM), for the others: at the highest dose activity, negative = inhibition, actives largely listed as inhibitors; AID 588855; 1.2% of 410,000 active; note: potency is the fitted concentration of half-maximal effect; % is set by controls: 0 for no effect and ±100 for the full control effect; nearly all actives have a fitted effect of over 65% in size
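GFP signal (ex488/em500-530) from TGF-beta-stimulated HEPG2 CAGA-GFP cells, 500 pg/mL final, 18 h at 37 degrees C in DMEM plus 1% FBS, normalized to unstimulated and DMSO-stimulated controls.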
uPA surface inh – inhibitors of cell surface uPA generation | Potency, µM (top dose mostly 38.3 µM), without a hit: top-dose activity change, negative = inhibition, hits mostly inhibitors | cell surface uPA generation assay, qHTS | 0.31% of 330,000 active | AID 540303; active = well fitted inhibition curve with a large enough effect; inconclusive = small, poorly fitted or top-dose-only effect; inactive = no such curve, though single readings can be large or run the other way; tested in mouse RAW 264.7 cells; note: potency is the fitted concentration of half-maximal effect; % is set by controls: 0 for no effect and ±100 for the full control effect; nearly all actives have a fitted effect of over 55% in size
Giardia killer – Giardia lamblia killing; Giardia lamblia trophozoite viability; activity change, % at 7.66 µM, hits read low; 0.15% of 340,000 active; AID 540267; in the data active = activity change below about -80%; inconclusive = between about -30% and that limit;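 note: parasites exposed to compound for two days anaerobically before the ATP read; % is set by controls: 0 for no effect and ±100 for the full control effect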
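ATP-content bioluminescence gauges trophozoite survival. Cells (100/well) receive compound and incubate anaerobically for 48 hrs at 37 deg C; detection reagent follows for 15-30 min at room temperature.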
ATXN2 expr inh – inhibitors of ATXN2 expression. Potency, µM (titrated, usually from 57 µM), for inactives: at the highest dose activity change, negative = inhibition, actives largely listed as inhibitors. 0.72% of 360,000 active. HEK-293 ATXN2-luciferase reporter, luminescence, 24 h; note: potency is the fitted concentration of half-maximal effect; % is set by controls: 0 for no effect and ±100 for the full control effect; nearly all actives have a fitted effect of over 55% in size
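qHTS (up to 57 uM final) was run with 24 h compound exposure of reporter cells at 37 °C. Each well was multiplexed: SteadyGlo luminescence measured ATXN2-luciferase expression after a fluorogenic Gly-Phe-AFC viability readout (25 uM final).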
TGFb confirm – confirmation of TGF-b signaling inhibitors in HepG2 reporter cells | shares compounds with TGFb SMAD3 inh | HepG2 CAGA-GFP TGF-b reporter, GFP fluorescence, 18 h; cells stimulated with TGF-beta, 500 pg/mL | Potency, µM (highest dose often 46.1 µM), for the others: at the top dose activity, negative = inhibition, most hits filed as inhibitors | 63% of 1,600 active; note: potency is the fitted concentration of half-maximal effect; % is set by controls: 0 for no effect and ±100 for the full control effect; nearly all actives have a fitted effect of over 65% in size
HepG2 tox-2 – HepG2 cytotoxicity, TGF-b inhibitor counterscreen | shares compounds with TGFb SMAD3 inh | HepG2 CAGA-GFP viability, ATP luminescence, 18 h; cells stimulated with TGF-beta, 500 pg/mL | Potency, µM (highest dose often 46.1 µM), without a hit: at the top dose activity, negative = cytotoxicity, usual class: inhibitors | 27% of 1,600 active | AID 720535; note: potency is the fitted concentration of half-maximal effect; % is set by controls: 0 for no effect and ±100 for the full control effect; nearly all actives have a fitted effect of over 70% in size
TGFb CCL64 inh – TGF-b inhibition, CCL64 orthogonal assay; shares compounds with TGFb SMAD3 inh; CCL64 CAGA-GFP reporter, TGF-b stimulated, GFP fluorescence, 18 h; Potency, µM (top dose mostly 46.1 µM), for inactives: top-dose activity, negative = inhibition, most hits filed as inhibitors; 41% of 1,600 active; note: potency is the fitted concentration of half-maximal effect; nearly all actives have a fitted effect of over 65% in size
COP TGFb inh – validation of TGF-b inhibitors in HepG2 COP promoter reporter | Potency, µM (series often up to 46.1 µM), without a hit: top-dose activity, negative = inhibition, usual class: inhibitors | AID 720537 | shares compounds with TGFb SMAD3 inh | HepG2 COP-GFP TGF-b reporter, GFP fluorescence, 18 h; cells stimulated by added recombinant TGF-beta | 3% of 1,600 active; note: potency is the fitted concentration of half-maximal effect; nearly all actives have a fitted effect of over 70% in size
* hit, by the source's call; ! = repeats disagree. This is a sample that favours compounds with a hit; in the whole collection about 2.6% have one here. Unless noted, calls come from the whole dose curve; as a rule, active = well fitted curve in the direction sought with a large enough effect; inconclusive = small, poorly fitted or top-dose-only effect, or another doubt; inactive = no such curve, though single readings can be large; an effect the other way counts as inactive or inconclusive.

For CN1CCC(N(C)c2nc(-c3ccccc3)nc3ccccc23)CC1 the results were ATXN viability inactive, HepG2 tox-1 -47%, TGFb SMAD3 inh -11%, uPA surface inh 2%, Giardia killer 20 and ATXN2 expr inh inconclusive.
Screening C[C@H]1CCC/C=C/[C@@H]2C[C@H](O)C[C@H]2[C@H](O)/C=C/C(=O)O1 returned ATXN viability inactive, HepG2 tox-1 -32%, TGFb SMAD3 inh 0.13µM*!, uPA surface inh inconclusive, Giardia killer -17, ATXN2 expr inh inconclusive, TGFb confirm 0.12µM*, HepG2 tox-2 inconclusive, TGFb CCL64 inh inconclusive and COP TGFb inh 64%.
CC(=O)OC[C@]12CCC(C)=C[C@H]1O[C@@H]1[C@H](O)[C@@H](OC(C)=O)[C@@]2(C)[C@]12CO2 was read as ATXN viability inactive, HepG2 tox-1 -13%, TGFb SMAD3 inh -88%, uPA surface inh -75%, Giardia killer inconclusive, ATXN2 expr inh -71%, TGFb confirm 0.037µM*, HepG2 tox-2 0.15µM*, TGFb CCL64 inh 0.037µM* and COP TGFb inh -7%.
Screening CC1(C)C(=O)CC[C@]2(C)C3C(=O)C=C4[C@H]5C[C@@](C)(C(=O)O)CC[C@]5(C)CC[C@]4(C)[C@]3(C)CC[C@@H]12 (stereo not given in full) returned ATXN viability inactive, HepG2 tox-1 6%, TGFb SMAD3 inh inconclusive, uPA surface inh 23%, Giardia killer 7 and ATXN2 expr inh 5%.
Screening Nc1ncnc2c1ccn2[C@@H]1O[C@H](CO)[C@@H](O)[C@H]1O returned ATXN viability 3.2µM*, HepG2 tox-1 1µM*, TGFb SMAD3 inh 0.45µM*, uPA surface inh inconclusive, Giardia killer -9, ATXN2 expr inh 1.1µM*, TGFb confirm 0.58µM*, HepG2 tox-2 0.92µM*, TGFb CCL64 inh 0.82µM* and COP TGFb inh 45%.
`CC(C)C[C@H]1CNC(=S)N1CC1CCCN1C[C@H](Cc1ccccc1)N1C[C@H](Cc2ccc(O)cc2)N(CC2CCCCCC2)C1=S` (stereo not given in full) gave ATXN viability inactive, HepG2 tox-1 -26%, TGFb SMAD3 inh 6.3µM*, uPA surface inh inconclusive, Giardia killer 7, ATXN2 expr inh -31%, TGFb confirm 15µM*, HepG2 tox-2 inconclusive, TGFb CCL64 inh 5.8µM* and COP TGFb inh 31%.
For COc1ccc(-c2nn(-c3ccccc3)cc2C(=O)N2c3ccc(C)cc3C3CN(C)CCC32)cc1 (stereo not given) the results were ATXN viability inactive, HepG2 tox-1 -42%, TGFb SMAD3 inh 10µM*, uPA surface inh -3%, Giardia killer 5, ATXN2 expr inh -26%, TGFb confirm -7%, HepG2 tox-2 -25%, TGFb CCL64 inh inconclusive and COP TGFb inh 8%.
`NC(=S)c1cn(C2OC(CO)C(O)C2O)c2ncnc(N)c12` (stereo not given) gave ATXN viability inconclusive, HepG2 tox-1 -37%, TGFb SMAD3 inh 0.32µM*, uPA surface inh -7%, Giardia killer -18, TGFb confirm 0.26µM*, HepG2 tox-2 0.16µM*, TGFb CCL64 inh 0.46µM* and COP TGFb inh 44%.
Screening COc1ccc(CC2NCC(O)C2OC(C)=O)cc1 (stereo not given) returned ATXN viability inconclusive, HepG2 tox-1 7%, TGFb SMAD3 inh 0.11µM*, uPA surface inh inconclusive, Giardia killer inconclusive, ATXN2 expr inh 0.011µM*, TGFb confirm 0.1µM*, HepG2 tox-2 0.37µM*, TGFb CCL64 inh 0.082µM* and COP TGFb inh -23%.
COc1ccc(S(=O)(=O)N2c3ccc(F)cc3CCC2C)cc1 (stereo not given) was read as ATXN viability inconclusive, HepG2 tox-1 -28%, TGFb SMAD3 inh 6.3µM*, uPA surface inh inconclusive, Giardia killer 35, TGFb confirm 4.1µM*, HepG2 tox-2 -7%, TGFb CCL64 inh 5.8µM* and COP TGFb inh -16%.
`COc1ccc(CN2CCN(C(=O)Cn3c(=O)oc4cc(Cl)ccc43)CC2)c(OC)c1OC` gave ATXN viability inconclusive, HepG2 tox-1 -22%, TGFb SMAD3 inh inconclusive, uPA surface inh -9% and Giardia killer 41.
`Cc1ccc(-c2nnc(Nc3ccc(OC(F)(F)Cl)cc3)c3ccccc23)cc1S(=O)(=O)NC(C)(C)CO` gave ATXN viability inactive, HepG2 tox-1 -28%, TGFb SMAD3 inh inconclusive and ATXN2 expr inh 0%.
O=C(NCCSc1c(-c2ccc(F)cc2)[nH]c2ccccc12)c1ccc(S(=O)(=O)N2CCOCC2)cc1 was read as HepG2 tox-1 -31% and TGFb SMAD3 inh inconclusive.
For Cc1cc(C(C#N)c2ccc(Cl)cc2)c(Cl)cc1NC(=O)c1cc(I)cc(I)c1O (stereo not given) the results were ATXN viability inconclusive, HepG2 tox-1 -57%, TGFb SMAD3 inh inconclusive, uPA surface inh -8%, Giardia killer 3 and ATXN2 expr inh inconclusive.
Screening CC[N+]1(CC)CCC(OC(=O)C(O)(c2ccccc2)c2ccccc2)C1 (stereo not given) returned ATXN viability inactive and ATXN2 expr inh 4%.
`COc1ccc(CC(=O)N2CCN(C)CC2)cc1` gave ATXN viability inactive, HepG2 tox-1 -5%, TGFb SMAD3 inh -1%, uPA surface inh 12%, Giardia killer 4 and ATXN2 expr inh 8%.
CC(C)(C)OC(=O)NCCCC[C@H](NC(=O)c1nc[nH]c1C(=O)NC1CCN(C(=O)OC(C)(C)C)CC1)C(=O)OC(C)(C)C was read as ATXN viability inconclusive, HepG2 tox-1 -27%, TGFb SMAD3 inh inconclusive, uPA surface inh inconclusive, Giardia killer 0 and ATXN2 expr inh inconclusive.
